Several values for one entry are separate records, joined by “and”; a condition that tells them apart may be missing. Equal values may be shown once. Inconclusive results are not listed. A call without a number means that no potency is given here. Activity calls are given as the source filed them. Calls follow the shape of the dose curve; as a rule, active = well fitted inhibition curve with a large enough effect in the repeat runs; inconclusive = weak or mixed curves; inactive = flat fitted curve, though single readings scatter.
Potency is read from the fitted curve at half-maximal effect.

The assay is described as follows: qHTS assay to identify small molecule HDAC inhibitors (AID 1259364). Also: nearly all actives have a fitted effect of over 45% in size. As to activity change, negative = inhibition: top concentration of the series differs between compounds. The note with it: HCT-116 HDAC-Glo I/II luminescence, 2 h; series mostly up to 92.4 µM; activity change, negative = inhibition: at the top concentration. The source says:
U.S. Tox21 Program National Center for Advancing Translational Sciences [NCATS] NIH Chemical Genomics Center [NCGC] U.S. Environmental Protection Agency [EPA] National Institutes of Environmental Health Sciences [NIEHS] National Toxicology Program [NTP] U.S. Food and Drug Administration [FDA] Tox21 Assay Overview: Histone deacetylases (HDACs) are a group of epigenetic enzymes that regulate gene expression by histone deacetylation. HDACs are capable of introducing epigenetic modifications and such aberrations contribute to the onset and progression of several human diseases, thus making HDACs a popular therapeutic target. For identifying endogenous class I/II HDAC inhibitors a homogenous, luminogenic HDAC I/II cell based assay was used to measure the relative activity of class I and II HDACs from cells. Wild type HCT-116 cells were used to screen Tox21 libraries for identifying class I/II HDAC inhibitors.
Tox21 Assay Protocol Summary: HCT-116 cells were dispensed at 1,500 per well in 5uL of culture medium into white solid bottom 1536-well plates (Greiner Bio-One, Monroe, NC) using a Multidrop Combi (Thermo Scientific, Waltham, MA) dispenser. The assay plates were incubated at 37 C and 5% CO2 for an overnight, and then 23nL of compounds dissolved in DMSO and positive control were transferred using a Pintool station (Wako, San Diego, CA). The assay plates were incubated at 37C and 5% CO2 for 2hr. After compound treatment, 4uL of HDAC-Glo reagent (Promega Corporation, Madison, WI) was added to each well of the assay plates using Flying Reagent Dispenser (FRD, Aurora Discovery, San Diego, CA) and incubated the assay plates at room temperature for 30min. The luminescence signal was quantified using a ViewLux plate reader (Perkin Elmer, Shelton, CT).
(In general: In qHTS, concentration-response curves come from the screen itself.)
With `c1ccc2ncccc2c1`, the Potency result was “inactive”.

Take `CCC/C=C/C=O`: the Potency entry is “inactive”.

Consider `c1ccc2c(c1)[nH]c1ccccc12`, for which the “activity change, negative = inhibition” value is -3.76% (inactive).

Take `CC1=CC(C)(C)Nc2ccccc21`: the Potency entry is “inactive”.

`CCCCCC1C(=O)CCC1CC(=O)OC` (stereo not given): the Potency result was “inactive”.

As for `CC(=O)Oc1ccc(C(c2ccc(OC(C)=O)cc2)c2ccccn2)cc1`, the Potency entry is “inactive”.

For `C=CC(=O)OCCCC`, the Potency entry was “inactive”.

For the compound `ClC/C=C/CCl`, the Potency entry was “inactive”.

Regarding `Oc1ccc(C(c2ccc(O)cc2)C(Cl)(Cl)Cl)cc1`, the “activity change, negative = inhibition” value is -10.3% (inactive).

`COc1cc([C@H]2Oc3cc([C@H]4Oc5cc(O)cc(O)c5C(=O)[C@@H]4O)ccc3O[C@@H]2CO)ccc1O`: the Potency entry is “inactive”.

As to `O=C(O)COCCN1CCN(C(c2ccccc2)c2ccc(Cl)cc2)CC1` (stereo not given), the Potency result was “inactive”.

As to `CC(=O)[C@@]1(O)CC[C@H]2[C@@H]3C[C@H](C)C4=CC(=O)C=C[C@]4(C)[C@@]3(F)[C@@H](O)C[C@@]21C`, the Potency result is “inactive”.

In the case of `CN1CCOCC1`, the Potency entry is “inactive”.

`CC(C)[N+](C)(CCOC(=O)C1c2ccccc2Oc2ccccc21)C(C)C`: the Potency result is “inactive”.

Regarding `CC1(C)NC(=O)N(c2ccc([N+](=O)[O-])c(C(F)(F)F)c2)C1=O`, the Potency entry is “inactive”.

Regarding `c1ccc2c(c1)ccc1cc3c(ccc4ccccc43)cc12`, the Potency is 12.1 µM (active) and 15.2 µM (active).

`Cc1ccc(C(C)(C)C)cc1`: the Potency result was “inactive”.

Consider `CC(=O)Oc1c(C)c(C)c2c(c1C)CC[C@@](C)(CCC[C@H](C)CCC[C@H](C)CCCC(C)C)O2`, for which the Potency entry was “inactive”.

Consider `O=S1(=O)CCCO1`, for which the Potency result was “inactive”.

With `CC(C)=CCO`, the Potency result is “inactive”.

In the case of `O=Cc1ccccc1C=O`, the Potency result was “inactive”.

`C=CC(C)(O)CCC=C(C)C` (stereo not given): the Potency entry was “inactive”.

Take `CC(=O)O[C@]1(C(C)=O)CC[C@H]2[C@@H]3C=C(Cl)C4=CC(=O)CC[C@]4(C)[C@H]3CC[C@@]21C`: the Potency result is “inactive”.

As for `CC(C)[C@@H]1CC[C@@H](C)CC1=O`, the Potency result was “inactive”.

For the compound `Cc1ccc(/C(=C\CN2CCCC2)c2ccccn2)cc1`, the Potency entry is “inactive”.

In the case of `COC(=O)CC(=O)OC`, the Potency entry was “inactive”.

Turning to `CC1(C)OC(=O)NC1=O`, the Potency result was “inactive”.

For `C=CCNCC=C`, the Potency result is “inactive”.

As to `CCCOCCO`, the Potency result was “inactive”.

As to `Cc1cccc(Nc2ccccc2C(=O)O)c1C`, the Potency entry was “inactive”.

`Nc1ccc2c(c1)C(=O)c1ccccc1C2=O`: the Potency was 951 nM (active) and 770 nM (active).

Regarding `CN(C)C`, the Potency result was “inactive”.

On to `Nc1ccc(N)c(Cl)c1`, for which the Potency result was “inactive”.

Regarding `Cc1ccc([N+](=O)[O-])c(C)c1`, the Potency entry was “inactive”.

For `C=C[C@@]1(C)CC(=O)[C@]2(O)[C@@]3(C)[C@@H](O)CCC(C)(C)[C@@H]3[C@H](O)[C@H](OC(C)=O)[C@@]2(C)O1`, the Potency result is “inactive”.

Turning to `CC1(C)C(C=C(Cl)Cl)C1C(=O)OCc1cccc(Oc2ccccc2)c1` (stereo not given), the Potency entry was “inactive”.

Turning to `CNC[C@H](O)c1ccc(O)c(O)c1`, the Potency result is “inactive”.

As for `C[C@]12CC[C@@H]3c4ccc(O)cc4CC[C@H]3[C@@H]1CC[C@@H]2O`, the Potency entry was “inactive”.

Regarding `CCCCCCOCCOCCO`, the Potency entry is “inactive”.

With `Nc1ccc2c(O)cc(S(=O)(=O)O)cc2c1`, the Potency result was “inactive”.

The record behind these values is PubChem BioAssay (Tox21).
